{"source": "PubChem BioAssay (NCI)", "note": "The panel holds about 79,000 compounds, 15% with a hit somewhere; the sample as a whole holds those more often. Unmarked numbers belong to inactive results. No stated cut-off is given here; in the data, active means growth inhibition above about 70%; inactive means the rest."}
{"assay": "NCI Yeast Anticancer Drug Screen. Data for the wt2 strain (AID 169);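 further: 0% = growth of vehicle-treated yeast cultures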", "conditions": "S. cerevisiae wt2 strain growth inhibition; at 3.7 µM; active compounds read high", "outline": "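Against vehicle-treated controls, the growth of yeast exposed to each compound was compared, and the inhibition was recorded.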", "units": {"growth inhibition": "%"}}
{"smiles": "O=CC=C(c1ccccc1)c1ccccc1", "growth inhibition": 9}
{"smiles": "FC(F)(F)c1nc2nc(Cl)c(Cl)nc2n1CCCN1CCOCC1", "growth inhibition": 3}
{"smiles": "BrCC[P+](c1ccccc1)(c1ccccc1)c1ccccc1", "growth inhibition": -5}
{"smiles": "N#CSc1ccc(S(N)(=O)=O)cc1", "growth inhibition": -45}
{"smiles": "O=[N+]([O-])c1ccc2nc3ccccc3cc2c1", "growth inhibition": 1}
{"smiles": "O=C(NC(Nc1ccc(F)c(Cl)c1)(C(F)(F)F)C(F)(F)F)C(C(F)(F)F)C(F)(F)F", "growth inhibition": 34}
{"smiles": "O=C(/C=C\\c1ccc(Cl)cc1Cl)c1cccs1", "growth inhibition": -1}
{"smiles": "O=C(NCCCCNCCCNC(=O)c1cc(-c2ccccc2)nc2ccccc12)c1cc(-c2ccccc2)nc2ccccc12", "growth inhibition": -1}
{"smiles": "NC(=NCc1ccccc1)N/N=C\\c1ccnc2ccccc12", "growth inhibition": -3}
{"smiles": "CCCCN(CCCC)CCSc1ccc(Cl)cc1", "growth inhibition": 3}
{"smiles": "COc1cc(C2C3=C(COC3=O)Oc3cc4c(cc32)OCO4)ccc1O", "note": "(centres undefined)", "growth inhibition": -4}
{"smiles": "C#CCCCc1ccccc1", "growth inhibition": -55}
{"smiles": "CCc1ccc(NS(=O)(=O)c2ccccc2)c([N+](=O)[O-])c1", "growth inhibition": 3}
{"smiles": "COc1ccc(C2c3cc4c(cc3OC(C)(O)C2C)OCO4)c(OC)c1", "note": "(centres undefined)", "growth inhibition": 0}
{"smiles": "COC(=O)c1ccc(CCC2=CC(=O)C(Br)=CC2=O)cc1", "growth inhibition": 7}
{"smiles": "NNC(=O)CCc1ccc2ccc3ccccc3c2c1", "growth inhibition": -1}
{"smiles": "Cn1c2ccccc2c(=O)c2cc(NC(=O)CCCCC(=O)Nc3ccc4c(c3)c(=O)c3ccccc3n4C)ccc21", "growth inhibition": -2}
{"smiles": "CC(CC(C)(C)[N+](C)(C)C)[N+](C)(C)C", "note": "(centres undefined)", "growth inhibition": -1}
{"smiles": "CC1CCN(CCC(=O)c2ccc(Cl)cc2)CC1", "growth inhibition": 1}
{"smiles": "CCCCCCCCCCCCCCC(C(=O)[O-])[n+]1ccccc1", "note": "(centres undefined)", "growth inhibition": 0}
{"smiles": "CNC1C(OC2C(OC3C(O)C(O)C(N=C(N)N)C(O)C3N=C(N)N)OC(C)C2(O)CO)OC(CO)C(O)C1O", "note": "(centres undefined)", "growth inhibition": 0}
{"smiles": "O=C(O)c1ccccc1-c1ccccc1C(=O)Nc1ccc2c(c1)Cc1ccccc1-2", "growth inhibition": 7}
{"smiles": "O=[N+]([O-])c1cccc2nc3ccccc3c(NCCCN3CCOCC3)c12", "growth inhibition": 19}
{"smiles": "C=CC(C)(O)CCC1C(=C)C(O)CC2C(C)(C)CCCC12C", "note": "(centres undefined)", "growth inhibition": -12}
{"smiles": "CN1c2ccc(Cl)cc2C(=O)NC1c1ccc([N+](=O)[O-])s1", "note": "(centres undefined)", "growth inhibition": 4}
{"smiles": "[O-][n+]1c2ccc(O)cc2nc2ccc(Br)cc21", "growth inhibition": -40}
{"smiles": "O=C1c2ccccc2-c2nc3ccccc3nc21", "growth inhibition": -22}
{"smiles": "CCCCN1C(=O)N(c2ccc(OCC)cc2)C2N(CCCC)C1C(C)(C)C2(C)C", "note": "(centres undefined)", "growth inhibition": 4}
{"smiles": "CO[C@H]1C[C@](C)(O)Cc2cc3c(c(O)c21)C(=O)c1c(O)cc2c(c1C3=O)O[C@@H]1O[C@@]2(C)[C@H](O)[C@@H](N(C)C)[C@@H]1O", "growth inhibition": -21}
{"smiles": "COc1cc2c(cc1[N+](=O)[O-])C(=O)C(Br)(Br)CCC2", "growth inhibition": 11}
{"smiles": "O=C1OC(CCl)CN1/N=C/c1ccc([N+](=O)[O-])o1", "note": "(centres undefined)", "growth inhibition": 2}
{"smiles": "CN(C)CCOc1ccc2c(c1)C/C(=C/c1ncc([N+](=O)[O-])n1C)C2=O", "growth inhibition": -23}
{"smiles": "CCCCCCCCCCCCCCCCCCN(C)CC(COP(=O)([O-])OCC[N+](C)(C)C)OC", "note": "(centres undefined)", "growth inhibition": 0}
{"smiles": "CC(C)c1ccccc1NC(=O)/C(Cl)=C(\\Cl)C(=O)O", "growth inhibition": 0}
{"smiles": "O=[N+]([O-])C(=C(Sc1ccccc1)Sc1ccccc1)C(Cl)=C(Cl)Cl", "growth inhibition": 15}
{"smiles": "C(=C\\c1ccccc1)/COc1ccccc1C(N1CCOCC1)n1nc2ccccc2n1", "note": "(centres undefined)", "growth inhibition": 1}
{"smiles": "O=C1C(Nc2ccccc2)=C(Oc2ccccc2)C(=O)c2ccccc21", "growth inhibition": 0}
{"smiles": "CCN(CC)CCN1C(=O)c2cccc3cc(OC)cc(c23)C1=O", "growth inhibition": -3}
{"smiles": "CN(C)Cc1cc(N=Nc2ccc(Cl)cc2)cc(CN(C)C)c1O", "growth inhibition": 5}
